PubChem BioAssay AID743279 (National Center for Advancing Translational Sciences (NCATS), 2014)
Among all 360,000 compounds or so, about 17,000 (4.7%) were called active. Roughly 5% stayed inconclusive and do not appear here. Rule as the data show it: active = activity change below about -50%; inconclusive = mostly about -30% to -49%; inactive = weaker than that. Shown is part of a subset that was picked to be rich in actives.

experiment: qHTS for Inhibitors of Inflammasome Signaling: IL-1-beta AlphaLISA Primary Screen; conditions: THP-1 LPS/ATP IL-1B secretion, 16 h; at 57.5 µM, hits give low values
Summary of the method: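 Secreted IL-1B measured by AlphaLISA bead assay after 16 h compound exposure of THP-1 cells; compounds (final up to 57.5 uM) added 1 h before LPS (250 ng/mL) and ATP (1.25 mM) stimulation; lower signal means less secretion.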
% is scaled to controls: 0 for no effect and ±100 for the full control effect.

Activity change, inactive:
CCOC(=O)CSc1nc(N2CCOCC2)c2c(c1C#N)CC(C(C)C)OC2 (centres undefined) 56.1%
COc1ccccc1C(=O)NC(CCSC)C(=O)N1CCN(C(C)=O)CC1 (centres undefined) -2.96%
CCN(C(=O)CN1CCN(Cc2ccccc2)CC1)c1c(N)n(Cc2ccccc2)c(=O)[nH]c1=O 27.8%
O=C(NC1CCCC1)C1c2ccccc2OCC(=O)N1Cc1ccccc1 (centres undefined) 27.8%
CC(CC(=O)N1CCN(S(=O)(=O)c2ccccc2)CC1)n1cncn1 (centres undefined) -19.9%
CC(C)(C)OC(=O)N1CCC(C(=O)Nc2cccc(C(=O)NCCc3ccccc3)c2)CC1 17.9%
CN(Cc1ccccc1)C(=O)CSc1nc2ccccc2[nH]1 -8.05%
COc1cc(C=NC2CCCCC2)ccc1O 9.61%
Cc1cccc[n+]1CC(=O)c1ccccc1 22.7%
CCOc1ccc(CCNC(=O)COC(=O)c2ccc(C)c(S(=O)(=O)N3CCOCC3)c2)cc1OCC -2.62%
COC(=O)[C@]12CCCCC=C1N(Cc1ccco1)C(=O)[C@H](CC(=O)NCC1CCCCC1)C2 -8.27%
CN(N)c1nc(N2CCCC2)nc(N2CCCC2)n1 3.61%
CCn1c(=S)[nH]c2cc(S(=O)(=O)N3CCOCC3)ccc21 46.6%
CCCCCCCNC(=O)C1(CC2CC(c3cccc(Br)c3)=NO2)CCN(C(=O)c2cc(OCC)c(OCC)c(OCC)c2)CC1 (centres undefined) -24.2%
O=C(Nc1cccc(Br)c1)c1ccc2snnc2c1 -14.1%
CC(C)(C)c1ccc(/C=C2\SC(=O)N=C2N)cc1 3.39%
COCCCN(C(=O)Cn1ncc2c(=O)oc3ccc(C)cc3c21)C(C)c1ccncc1 (centres undefined) 7.95%
COC(=O)C[C@@H]1C=C[C@@H](NC(=O)c2ccc3c(c2)OCO3)[C@@H](CO)O1 7.5%
NS(=O)(=O)c1ccc(CCNS(=O)(=O)c2cccc3cccnc23)cc1 7.82%
COC(=O)c1ccccc1NS(=O)(=O)c1ccc2[nH]c(=O)[nH]c2c1 -16.3%
O=C(NCC(=O)N1CCN(c2ccccc2F)CC1)c1cccs1 16.6%
CC1(C(=O)NS(=O)(=O)c2ccc3ccccc3c2)CCN1C(=O)C1(c2ccc(Cl)cc2)CCC1 (centres undefined) 53.2%
CC(=O)Oc1ccc(-c2nc3c(C)cccc3c(=O)o2)cc1 24.4%
CC1(C(=O)NCc2ccc3c(c2)OCO3)CCN1C(=O)Cc1cccs1 (centres undefined) -5.2%
CC1=C(C(=O)N2CCOCC2)CC(CC(=O)NCc2cccc3ccccc23)C(=O)N1CCC1=CCCCC1 (centres undefined) -8.18%
CN(CC(=O)Nc1cccc(F)c1)C(=O)CC1CCCC1 0.0851%
CN(CC(=O)NCCc1ccc(F)cc1)CC(=O)Nc1ccc(F)c(F)c1F -12.2%
CCCCc1nccn1CCn1ccnc1CCCC -1.41%
CCN(CC)c1ccc(NC(=O)CN2CCN(c3ccccn3)CC2)cc1 2.92%
CCOc1ccc(CNC(=O)C2CCCN(c3nnc(C)c4c(C)n(-c5ccccc5)nc34)C2)cc1 (centres undefined) 17.4%
CC(=O)Nc1ccc(-c2ccnc3c2CC(C(=O)NC(C)C)O3)cc1 (centres undefined) -17%
CNS(=O)(=O)c1ccc2c(c1)[nH]c(=S)n2C -25%
COc1cccc(CNS(=O)(=O)c2ccc3c(c2)CC(C)N3C(C)=O)c1 (centres undefined) 4.38%
Cc1ccn(-c2cccc(-n3ccc(C)n3)n2)n1 25.2%
CN(C)/C(=N\OC(=O)c1ccccc1)c1nonc1N 23.1%
Cc1ccc(NC(=O)C(c2ccccc2)N2CCN(C(=O)c3ccco3)CC2)cc1 (centres undefined) 16.1%

Activity change, active:
CCOC(=O)C1=C(c2ccc(OC)cc2)C(=O)c2ccccc2C1=O -99%
C=C(C)COc1ccc(-c2ncncc2-c2ccc(OC)cc2)c(O)c1 -58.4%
Fc1ccccc1COc1ccccc1CNCc1ccncc1 -61.1%
O=C(c1c(Cl)cccc1Cl)N1CCN(c2cccc3[nH]ccc23)CC1 -73.5%
CCN(CC)CCOc1ccc2c(c1)C(=NNC(=O)c1ccccn1)c1cc(OCCN(CC)CC)ccc1-2 -56.2%
COc1ccc(CCNc2nc(-c3cccc(NC(C)=O)c3)cs2)cc1OC -53.6%
CCOc1cccc(/C=C/c2ccc3ccccc3n2)c1OC(C)=O -92%
CC1=C/C(=N\OS(=O)(=O)c2ccccc2)C=CC1=O -100%
